Assay results reported in PubChem BioAssay (NCATS).
Unmarked numbers belong to inactive results. Results filed as inconclusive are left out. Entries that show only a call come without a potency. Active and inactive are the calls of the source. Calls come from the whole dose curve; as a rule, active = well fitted curve in the direction sought with a large enough effect; inconclusive = small, poorly fitted or top-dose-only effect, or another doubt; inactive = no such curve, though single readings can be large; an effect the other way counts as inactive or inconclusive.

How the values were obtained:
[1] = target: Glutathione peroxidase 1 (Homo sapiens) (UniProt P07203); assay: Primary qHTS Assay for Inhibitors of Recombinant Selenoprotein Glutathione Peroxidase 1 (GPX1) (AID 1845191); details: recombinant GPX1, GR-coupled NADPH fluorescence, 15 min; series mostly up to 48.8 µM; note: nearly all actives have a fitted effect of over 65% in size
Glutathione peroxidase 1 (Homo sapiens), sequence (P07203 whole entry, looked up): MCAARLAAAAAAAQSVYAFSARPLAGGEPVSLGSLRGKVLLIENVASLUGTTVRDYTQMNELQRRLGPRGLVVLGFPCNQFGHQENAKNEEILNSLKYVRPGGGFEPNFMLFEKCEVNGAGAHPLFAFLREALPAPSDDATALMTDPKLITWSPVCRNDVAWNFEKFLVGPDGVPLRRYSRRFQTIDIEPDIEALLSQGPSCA
Summary of the method: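 GR-coupled readout: NADPH consumption tracked by fluorescence, ex 340/em 450 nm, at t=0 and after 15 min at RT. Final mix 10 nM GPX1, 1 mM GSH, 0.5 mM CHP, 0.5 mM NADPH, 100 nM GR, 0.01% BSA, following 30 min enzyme–compound preincubation.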

[2] = target: Phospholipid hydroperoxide glutathione peroxidase GPX4 (Homo sapiens) (UniProt P36969); assay: Primary qHTS Assay for Inhibitors of Recombinant Selenoprotein Glutathione Peroxidase 4 (GPX4) (AID 1845192); details: recombinant GPX4, GR-coupled NADPH fluorescence, 15 min; series mostly up to 50 µM; note: nearly all actives have a fitted effect of over 65% in size
Phospholipid hydroperoxide glutathione peroxidase GPX4 (Homo sapiens), sequence (P36969 whole entry, looked up): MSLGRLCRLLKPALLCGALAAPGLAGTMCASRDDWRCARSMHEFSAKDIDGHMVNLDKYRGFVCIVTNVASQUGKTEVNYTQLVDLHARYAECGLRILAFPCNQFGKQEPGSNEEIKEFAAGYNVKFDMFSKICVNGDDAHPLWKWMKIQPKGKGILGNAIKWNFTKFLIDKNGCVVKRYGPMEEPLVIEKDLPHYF
Summary of the method: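 Steps: GPX4 plus compound, 30 min RT; add GR/GSH/NADPH master mix; start with cumene hydroperoxide; read 340/450 nm fluorescence at 0 and 15 min. Finals were 200 nM GPX4, 1 mM GSH, 0.5 mM CHP, 0.5 mM NADPH, 100 nM GR.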

[3] = target: Luciferin 4-monooxygenase (Photinus pyralis) (UniProt P08659); assay: Primary firefly luciferase (FLuc) qHTS assay for identification of artifact compounds. (AID 1845220); details: purified firefly luciferase, luminescence, 5 min; series mostly up to 54.1 µM; note: nearly all actives have a fitted effect of over 60% in size; note: potency is the fitted concentration of half-maximal effect
Summary of the method: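 Enzymatic FLuc inhibition assay: compounds pre-exposed to luciferin/ATP (10 uM each) for 15 min, then purified P. pyralis enzyme at 10 nM added. Read-out: luminescence at 5 min.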

[4] = Primary fluorescence-based thiol-reactive (MSTI) qHTS assay for identification of artifact compounds. (AID 1845221); details: MSTI thiol-reactivity probe, 1 h; series mostly up to 53.8 µM; note: nearly all actives have a fitted effect of over 65% in size; note: potency is the fitted concentration of half-maximal effect;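 for activity change, negative = thiol reactive: thiol-reactive compounds lower the probe fluorescence signal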
Summary of the method: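 One-hour, room-temperature, dark incubation of compound with 4 uM MSTI in PBS (pH 7.4, 2% DMSO) precedes a fluorescence read at 525 nm excitation, 598 nm emission; Hill-equation fitting yields concentration-response values.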

[5] = tested on: Nanoluciferase (engineered Oplophorus gracilirostris luciferase); assay: Primary Nanoluciferase (NLuc) qHTS assay for identification of artifact compounds. (AID 1845222); details: NLuc-conditioned medium, Nano-Glo luminescence, 5 min; series mostly up to 54.1 µM;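 note: NLuc secreted into diluted conditioned medium of S16 cells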
Summary of the method: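 S16 cell supernatant NLuc, 1:55; cpds qHTS; 15 min RT dark; Nano-Glo substrate 1:100, 5 min; luminescence; Hill fit of % inhibition.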

[6] = Primary redox qHTS assay for identification of artifact compounds. (AID 1845223); details: Amplex Red/HRP redox cycling with DTT, fluorescence; series mostly up to 53.8 µM; note: potency is the fitted concentration of half-maximal effect
Summary of the method: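 Redox-cycling detection via DTT (250 uM final) oxidation coupled to Amplex Red (25 uM)/HRP (250 mU/mL) in HBSS. 15 min preincubation plus 30 min after DTT, room temperature. Ex/Em 525/598 nm; 4-parameter Hill fit against DMSO and 10 uM DA3003.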

Row | SMILES | Potency [1] | Potency [2] | Potency [3] | Potency [4] | Potency [5] | Potency [6] | activity, negative = inhibition [1] | activity change, negative = inhibition [2] | activity change, negative = inhibition [3] | activity change, negative = thiol reactive [4] | activity, negative = inhibition [5] | redox activity (% of DA3003) [6]
1 | CNS(=O)(=O)c1ccccc1Nc1nc(Nc2ccc(N3CCN(C)CC3)cc2OC)ncc1Br | inactive | inactive | inactive | 2.67 µM (active) | inactive | inactive | – | – | – | – | – | –
2 | O=C(COc1ccc(C(=O)c2ccccc2)cc1)NC1CCN(Cc2ccccc2)CC1 | inactive | inactive | inactive | inactive | inactive | inactive | – | – | – | – | – | –
3 | COc1ccc(S(=O)(=O)N2CCC[C@H]2C(=O)Nc2cc(C)cc(C)c2)cc1 | inactive | inactive | inactive | inactive | inactive | inactive | – | – | – | – | – | –
4 | O=C(COc1ccc2ccccc2c1Br)Nc1cccnc1 | inactive | inactive | 6.01 µM (active) | inactive | inactive | inactive | – | – | – | – | – | –
5 | COC1CC(=O)C23C(=O)NC(Cc4c[nH]c5ccccc45)C2C(C)C2(C)OC2C3/C=C/CC(C)CC1O (stereo not given) | inactive | inactive | inactive | inactive | inactive | inactive | – | – | – | – | – | –
6 | COc1ccc([C@H]2OC[C@H]3O[C@@H](O[C@H]4[C@@H]2NC[C@@H]4O)[C@H](O)[C@H]3O)cc1 | inactive | inactive | inactive | inactive | inactive | inactive | – | – | – | – | – | –
7 | CCCn1ncc(CN2CCCC(C(=O)c3cccc(OC(C)C)c3)C2)c1C (stereo not given) | inactive | inactive | inactive | inactive | inactive | inactive | – | – | – | – | – | –
8 | CC(C)n1nc(C#Cc2ccccc2)c2c(N)ncnc21 | inactive | inactive | inactive | inactive | inactive | inactive | – | – | – | – | – | –
9 | C[C@@H]1CCCN1CCc1cc2cc(-c3ccc(C#N)cc3)ccc2o1 | inactive | inactive | inactive | inactive | inactive | inactive | – | – | – | – | – | –
10 | CCC(C)CNCC(=O)N1CCc2sccc2C1COc1cccc(C)c1 (stereo not given) | inactive | inactive | inactive | inactive | inactive | inactive | – | – | – | – | – | –
11 | O=C(Nc1ccc(N2C(=O)[C@@H]3[C@H](C2=O)[C@@H]2C=C[C@H]3C2)c(Cl)c1)c1ccccn1 | inactive | inactive | 19 µM (active) | inactive | inactive | inactive | – | – | – | – | – | –
12 | COC1=CC(=O)C[C@@H](C)[C@@]12Oc1c(Cl)c(OC)cc(OC)c1C2=O | inactive | inactive | inactive | inactive | inactive | inactive | – | – | – | – | – | –
13 | COc1ccc(-n2c(SCCCN3C(=O)c4cccc5cccc(c45)C3=O)nnc2-c2ccncc2)cc1 | inactive | inactive | inactive | inactive | inactive | inactive | – | – | – | – | – | –
14 | CCCCCCCCC(=O)N[C@H](CN1CCCC1)[C@H](O)c1ccc2c(c1)OCCO2 | inactive | inactive | inactive | inactive | inactive | inactive | – | – | – | – | – | –
15 | COc1cc(NC(=O)c2cccc(-n3cc(NC(=O)Nc4cccc(C)c4)cn3)c2)cc(OC)c1OC | inactive | inactive | inactive | inactive | inactive | inactive | – | – | – | – | – | –
16 | CC(=O)O[C@@H]1C[C@]2(C)[C@@]3(CCC4[C@@]5(C)CC[C@H](O[C@@H]6O[C@H](C(=O)O)[C@@H](O)[C@H](OC7OC(CO)C(O)C(O)[C@H]7O[C@@H]7O[C@@H](C)[C@H](O)[C@@H](O)[C@H]7O[C@@H]7OC[C@](O)(CO)[C@H]7O)[C@H]6OC6OC(CO)C(O)C(O)C6O)C(C)(C)C5CC[C@]42C)OC[C@@]12CCC(C)(C)CC23 (stereo not given in full) | – | – | – | – | – | – | -11.2% [at 9.52 µM] | -2.16% [at 9.73 µM] | -3.18% [at 11.6 µM] | 238% [at 11.5 µM] | 0.912% [at 11.6 µM] | 8.79% [at 11.5 µM]
17 | Cc1ccc(C(C)C)c(O[C@@H]2O[C@H](CO)[C@@H](O)[C@H](O)[C@H]2O)c1 | inactive | inactive | inactive | 10.4 µM (active) | inactive | inactive | – | – | – | – | – | –
18 | Cc1ccc(-c2c(C(=O)CCl)n(CCCO)c3ncnc(N)c23)cc1 | inactive | inactive | inactive | inactive | inactive | 15 µM (active) | – | – | – | – | – | –
19 | COc1ccc(C[C@H]2COC(=O)[C@@H]2Cc2ccc(O[C@@H]3O[C@H](CO)[C@@H](O)[C@H](O)[C@H]3O)c(OC)c2)cc1OC | inactive | inactive | inactive | inactive | inactive | inactive | – | – | – | – | – | –
20 | CC(C)=C1C[C@@]2(C)C(=CC1=O)CC[C@@H](OC(=O)/C(C)=C/CO)[C@@H]2C | inactive | inactive | inactive | inactive | inactive | inactive | – | – | – | – | – | –
21 | COc1cccc(OCCCN)c1-c1cc(Nc2cnc(C#N)cn2)n[nH]1 | inactive | inactive | inactive | inactive | inactive | inactive | – | – | – | – | – | –
22 | CC1(C=O)CCCC2(C)C1CCC13CC(CO)C(CCC12)C3 (stereo not given) | inactive | inactive | inactive | inactive | inactive | inactive | – | – | – | – | – | –
23 | CCCNCCc1ccc(NS(=O)(=O)c2ccc(OC(F)(F)F)cc2)cc1 | inactive | inactive | inactive | inactive | inactive | inactive | – | – | – | – | – | –
24 | CC(C)CCNC(=O)c1ccc2c(c1)nc(Nc1n[nH]c3ccc(-c4ccccc4OC(F)(F)F)cc13)n2C1CCC(O)CC1 (stereo not given) | inactive | inactive | inactive | 5.32 µM (active) | inactive | inactive | – | – | – | – | – | –
25 | N[C@@H]1c2cccnc2[C@H](OC(=O)N2CCC(n3c(=O)[nH]c4ncccc43)CC2)CC[C@H]1c1cccc(F)c1F | inactive | inactive | inactive | inactive | inactive | inactive | – | – | – | – | – | –
